# Measurements published in the supplement of paper PMC9262897, “Low-cost anti-mycobacterial drug discovery using engineered E. coli” (Nature Communications, 2022).
# Where a name gives a salt, the structure may show the parent alone. ± gives the standard deviation of the averaged measurements.
# Tested on: E. coli TESEC Mtb Alr
# Test: growth (OD600 after 10 h); higher = more growth (less inhibition)
# Conditions: arabinose 1000 nM; compound 0.1 mM; raw OD600 reference: median of DMSO wells 0.294, cell-free background 0.041
# Method: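 TESEC Mtb Alr E. coli, or the Alr+ wild-type control, in 384-well plates with Prestwick library compounds at 0.1 mM and 1% DMSO, across arabinose induction levels of 1E3 to 1E7 nM. Growth is read as OD600 after 10 h at 37 °C in triplicate biological replicates.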
row,Structure (SMILES),growth
1,CCc1cccc(CC)c1NC(=O)CN(CC(=O)O)CC(=O)O [Etifenin],0.295 ± 0.011
2,CCC(=O)[C@@]1(C)[C@H](C)C[C@H]2[C@@H]3CCC4=CC(=O)C=C[C@]4(C)[C@H]3[C@@H](O)C[C@@]21C [Rimexolone],0.275 ± 0.019
3,"Cc1cn([C@H]2C[C@H](N=[N+]=[N-])[C@@H](CO)O2)c(=O)[nH]c1=O [Zidovudine, AZT]",0.0804 ± 0.011
4,O=C(CCCCCCC(=O)Nc1ccccc1)NO [Vorinostat],0.295 ± 0.0062
5,CN/C(=N\CCSCc1nc[nH]c1C)NC#N [Cimetidine],0.295 ± 0.023
6,O=C(N[C@H](CO)[C@H](O)c1ccc([N+](=O)[O-])cc1)C(Cl)Cl [Chloramphenicol],0.03953 ± 0.00031

# Same assay, conditions: arabinose 10000 nM; compound 0.1 mM; raw OD600 reference: median of DMSO wells 0.264, cell-free background 0.041
row,Structure (SMILES),growth
1,N=c1nc(N2CCCCC2)cc(N)n1O [Minoxidil],0.247 ± 0.014
2,CC(=O)NC[C@H]1CN(c2ccc(N3CCOCC3)c(F)c2)C(=O)O1 [Linezolid],0.0406 ± 0.00046
3,"CC(O)(P(=O)(O)O)P(=O)(O)O [Etidronic acid, disodium salt]",0.275 ± 0.0062
4,COc1ccc2cc([C@@H](C)C(=O)O)ccc2c1 [(R) -Naproxen sodium salt],0.275 ± 0.0043
5,NC1CCN(c2nc3c(cc2F)c(=O)c(C(=O)O)cn3-c2ccc(F)cc2F)C1 (stereo unspecified) [Tosufloxacin hydrochloride],0.0491 ± 0.00026
6,O=C(NCCNCC(O)COc1ccc(O)cc1)N1CCOCC1 (stereo unspecified) [Xamoterol hemifumarate],0.272 ± 0.0074
7,Cc1cc2cc3c(C)cc(=O)oc3c(C)c2o1 [Trioxsalen],0.258 ± 0.008
8,CCCCC(=O)O[C@H]1CC[C@H]2[C@@H]3CCc4cc(O)ccc4[C@H]3CC[C@]12C [Estradiol Valerate],0.285 ± 0.0065
9,CCCc1ncc(C[n+]2ccccc2C)c(N)n1 [Amprolium hydrochloride],0.2572 ± 0.0021
10,COC1=C(OC)C(=O)C(CCCCCCCCCCO)=C(C)C1=O [Idebenone],0.0413 ± 0.00026
11,CC(N/C(=N\C#N)Nc1ccncc1)C(C)(C)C (stereo unspecified) [Pinacidil],0.257 ± 0.0097
12,C[C@H]1C[C@H]2[C@@H]3CCC4=CC(=O)C=C[C@]4(C)[C@@]3(F)[C@@H](O)C[C@]2(C)[C@@]1(O)C(=O)CO [Betamethasone],0.256 ± 0.002
13,Fc1ccc(C(c2ccc(F)cc2)N2CCN(C/C=C/c3ccccc3)CC2)cc1 [Flunarizine dihydrochloride],0.0787 ± 0.0024
14,CCC(NC(C)C)C(O)c1ccc(O)c(O)c1 (stereo unspecified) [Isoetharine mesylate salt],0.277 ± 0.005
15,C[C@H]1O[C@@H](O[C@H]2[C@@H](O)C[C@H](O[C@H]3[C@@H](O)C[C@H](O[C@H]4CC[C@@]5(C)[C@H](CC[C@@H]6[C@@H]5C[C@@H](O)[C@]5(C)[C@@H](C7=CC(=O)OC7)CC[C@]65O)C4)O[C@@H]3C)O[C@@H]2C)C[C@H](O)[C@@H]1O [Digoxin],0.275 ± 0.0083
16,CC(C)(O/N=C(\C(=O)N[C@@H]1C(=O)N2C(C(=O)[O-])=C(C[n+]3ccccc3)CS[C@H]12)c1csc(N)n1)C(=O)O [Ceftazidime pentahydrate],0.0396 ± 0.0004
17,Cc1cccc(C)c1NC(=O)C(C)N (stereo unspecified) [Tocainide hydrochloride],0.269 ± 0.0071
18,CCCCNc1cc(C(=O)O)cc(S(N)(=O)=O)c1Oc1ccccc1 [Bumetanide],0.251 ± 0.0081
19,CCCSc1ccc2[nH]c(NC(=O)OC)nc2c1 [Albendazole],0.255 ± 0.0036
20,O=c1[nH]cc(F)c(=O)[nH]1 [5-fluorouracil],0.148 ± 0.0051

row,Structure (SMILES),growth
1,CCN(CC)CCOC(=O)C(c1ccccc1)c1ccccc1 [Adiphenine hydrochloride],0.252 ± 0.004
2,CCCCc1cc2ccccc2c(OCCN(C)C)n1 [Dimethisoquin hydrochloride],0.162 ± 0.0045
3,Nc1ccc(S(=O)(=O)Nc2nccs2)cc1 [Sulfathiazole],0.203 ± 0.0029
4,Nc1c2c(nc3ccccc13)CCCC2 [Tacrine hydrochloride],0.248 ± 0.0067
5,O=C(O)c1cc(/N=N/c2ccc(S(=O)(=O)Nc3ccccn3)cc2)ccc1O [Sulfasalazine],0.254 ± 0.0054
6,Oc1c(Cl)cc(Cl)c(Cl)c1Cc1c(O)c(Cl)cc(Cl)c1Cl [Hexachlorophene],0.0445 ± 0.00086
7,CC(C)(C)NC(=O)[C@@H]1C[C@@H]2CCCC[C@@H]2CN1C[C@@H](O)[C@H](Cc1ccccc1)NC(=O)[C@H](CC(N)=O)NC(=O)c1ccc2ccccc2n1 [Saquinavir mesylate],0.0491 ± 0.0035
8,CN1CCN(C2=Nc3cc(Cl)ccc3Nc3ccccc32)CC1 [Clozapine],0.242 ± 0.0072
9,COc1ccc(C2CNC(=O)C2)cc1OC1CCCC1 (stereo unspecified) [Rolipram],0.29 ± 0.0047
10,C[C@H](Cc1cc2c(c(C(N)=O)c1)N(CCCO)CC2)NCCOc1ccccc1OCC(F)(F)F [Silodosin],0.273 ± 0.0053
11,COCCCOc1ccnc(C[S+]([O-])c2nc3ccccc3[nH]2)c1C (stereo unspecified) [Rabeprazole Sodium salt],0.262 ± 0.011
12,O=C(O)c1cccnc1Nc1cccc(C(F)(F)F)c1 [Niflumic acid],0.0488 ± 0.00046
13,C[C@]12CC[C@@H]3c4ccc(O)cc4C[C@@H](CCCCCCCCC[S+]([O-])CCCC(F)(F)C(F)(F)F)[C@H]3[C@@H]1CC[C@@H]2O (stereo partly specified) [Fulvestrant],0.27 ± 0.009
14,CC(C)(C)NCC(O)COc1cccc2c1CC(O)C(O)C2 (stereo unspecified) [Nadolol],0.267 ± 0.0029
15,CCc1cccc(CC)c1NC(=O)CN(CC(=O)O)CC(=O)O [Etifenin],0.276 ± 0.0042
16,CCC(=O)[C@@]1(C)[C@H](C)C[C@H]2[C@@H]3CCC4=CC(=O)C=C[C@]4(C)[C@H]3[C@@H](O)C[C@@]21C [Rimexolone],0.248 ± 0.0084
17,"Cc1cn([C@H]2C[C@H](N=[N+]=[N-])[C@@H](CO)O2)c(=O)[nH]c1=O [Zidovudine, AZT]",0.0544 ± 0.0014
18,O=C(CCCCCCC(=O)Nc1ccccc1)NO [Vorinostat],0.238 ± 0.0041
19,CN/C(=N\CCSCc1nc[nH]c1C)NC#N [Cimetidine],0.252 ± 0.0057
20,O=C(N[C@H](CO)[C@H](O)c1ccc([N+](=O)[O-])cc1)C(Cl)Cl [Chloramphenicol],0.0391 ± 0.00017
